# Measured values reported in PubChem BioAssay (EPA / NIEHS).
# Records with an inconclusive call do not appear. Active and inactive are the calls of the source. How the source made its calls: active means hit-call score of the fitted dose curve at least 0.9, where 1 is the maximum; inconclusive means response in the unintended direction; inactive means score below 0.9.
# Read-out: glucuronosyltransferase (UGT1A1), UGT1A1 (gene 54658)
# Assay: CLD_UGT1A1_24hr: CellzDirect (CLD) Gene Expression Assay for glucuronosyltransferase (UGT1A1) at 24 hours (AID 2283696)
# Protocol: CLD_24hr is a cell-based, multiplexed-readout assay that uses hepatocyte, a human liver primary cell, with measurements taken at 24 hours after chemical dosing in a 96-well plate.CLD_UGT1A1_24hr is one of 16 assay component(s) measured or calculated from the CLD_24hr assay. It is designed to make measurements of mRNA induction, a form of inducible reporter, as detected with chemiluminescence signals by Quantitative Nuclease Protection Assay (qNPA) technology.Data from the assay component CLD_UGT1A1_24hr was analyzed at the endpoint, CLD_UGT1A1_24hr, in the positive analysis fitting direction relative to DMSO as the negative control and baseline of activity. Using a type of inducible reporter, gain-of-signal activity can be used to understand changes in the reporter gene as they relate to the gene UGT1A1. Furthermore, this assay endpoint can be referred to as a primary readout. To generalize the intended target to other relatable targets, this assay endpoint is annotated to the transferase intended target family, where subfamily is glucuronosyltransferase.
# Human hepatocyte cultures were treated daily for two consecutive days with fresh dosing solutions containing appropriate concentrations of the 320 ToxCast chemicals (chemical identities were blinded to CellzDirect and other ToxCast collaborators), vehicle control (0.2% DMSO), and positive control inducers as summarized in Table 1. Due to the large number of treatment groups and chemicals examined, the ToxCast chemicals were divided into two groups (spanning two independent cultures of hepatocytes from separate donor preparations (Hu778: ToxCast plates 1 and 2; Hu776: ToxCast plates 3 and 4). Each preparation of human hepatocyte cultures was treated with respective vehicle control, medium only control, set of six positive controls/reference chemicals for the five hepatic receptor pathways, and a subset of eight of the ToxCast chemicals (indoxacarb, pyrithiobac-sodium, norflurazon, cyhalofop-butyl, methomyl, thiram, acetochlor, and propiconazole). These replicate data, coupled with internal replicates designed within the blinded ToxCast chemical library, provided additional data to evaluate interindividual differences between hepatocyte preparations and their potential impact on chemical profiles.Cell morphology and integrity were evaluated using phase-contrast microscopy as an indicator of hepatocyte cell health (Tyson & Green, 1987). Cultures for each treatment group (i.e., media, vehicle [0.2% DMSO], positive control inducers [multiple concentrations], and the ToxCast chemicals [multiple concentrations]) were observed and cell morphology was assessed relative to vehicle control cultures at each harvest time point (0, 6, 24, or 48 h). […] Images were evaluated at the conclusion of the study to assess changes in cell integrity and account for the effects of chemical exposure on uncharacteristic changes in concentration-dependent gene expression profiles. The results from these determinations of apparent cytotoxicity were annotated (yes/no) alongside the corresponding qNPA data for reference.At the conclusion of each treatment period, hepatocyte cultures (96-well) were washed with 1 volume of HBSS, lysed by addition of 25 ul ArrayPlate lysis buffer (HTG, Tucson, AZ), and 70 ul/well of Denaturation Oil, denatured by incubation at 95C for 10 min, and frozen at approximately -70C until analysis by nuclease protection assay (qNPA) (Roberts et al., 2007). For qNPA analysis, cell lysates were thawed at 50C for approximately 30 min, qNPA probes were added, and samples were incubated at 95C for 10 min to begin the detection process by denaturing the target RNA, dissociating the duplexes and secondary structure hybridization. At the conclusion of the hybridization period, S1 nuclease reagent was added to each sample to digest all nonprotected nucleotides at 50C for 60-90 min. […]
Structure (SMILES),outcome,AC50
O=S1OCC2C(CO1)C1(Cl)C(Cl)=C(Cl)C2(Cl)C1(Cl)Cl (stereo not given),inactive,–
CCc1ccc(C(=O)NN(C(=O)c2cc(C)cc(C)c2)C(C)(C)C)cc1,–,4.06 µM (active)
CN1CSC(=S)N(C)C1,inactive,–
CCC(C)Nc1c([N+](=O)[O-])cc(C(C)(C)C)cc1[N+](=O)[O-] (stereo not given),inactive,–
Cc1[nH]c(=O)n(C(C)(C)C)c(=O)c1Cl,inactive,–
CNC(=O)CSP(=S)(OC)OC,inactive,–
ClC1C(Cl)C(Cl)C(Cl)C(Cl)C1Cl (stereo not given),inactive,–
CNC(=O)/C=C(\C)OP(=O)(OC)OC,inactive,–
Oc1cc(Cl)ccc1Oc1ccc(Cl)cc1Cl,inactive,–
CNC(=O)Oc1ccccc1OC(C)C,inactive,–
CC(C)N(C(=O)COc1nnc(C(F)(F)F)s1)c1ccc(F)cc1,inactive,–
COC(=O)c1ccccc1S(=O)(=O)NC(=O)N(C)c1nc(C)nc(OC)n1,inactive,–
Cc1cc(C)nc(NC(=O)NS(=O)(=O)c2ccccc2C(=O)OC2COC2)n1,inactive,–
C#CCN1C(=O)COc2cc(F)c(N3C(=O)C4=C(CCCC4)C3=O)cc21,inactive,–
CCCN(CCC)c1c([N+](=O)[O-])cc(C(F)(F)F)cc1[N+](=O)[O-],inactive,–
CNC(=O)Oc1cccc(N=CN(C)C)c1,inactive,–
COP(=S)(OC)Oc1ccc([N+](=O)[O-])cc1,inactive,–
CCOCN(C(=O)CCl)c1c(C)cccc1CC,inactive,–
COP(=S)(OC)Oc1ccc(SC)c(C)c1,inactive,–
COP(=O)(OC)OC=C(Cl)Cl,inactive,–

Structure (SMILES),outcome,AC50
CCN(CC)C(=O)SCc1ccc(Cl)cc1,inactive,–
O=C(O)CCCOc1ccc(Cl)cc1Cl,inactive,–
Clc1ccccc1-c1nnc(-c2ccccc2Cl)nn1,inactive,–
CC1(C)C(C=C(Cl)Cl)C1C(=O)OC(C#N)c1ccc(F)c(Oc2ccccc2)c1 (stereo not given),inactive,–
O=C(NC(=O)c1c(F)cccc1F)Nc1ccc(OC(F)(F)C(F)OC(F)(F)F)c(Cl)c1 (stereo not given),inactive,–
CCOC1Oc2ccc(OS(C)(=O)=O)cc2C1(C)C (stereo not given),inactive,–
O=[N+]([O-])c1c(Cl)c(Cl)c(Cl)c(Cl)c1Cl,inactive,–
CC(C)OC(=O)Nc1cccc(Cl)c1,–,20 µM (active)
CCS(=O)(=O)c1cccnc1S(=O)(=O)NC(=O)Nc1nc(OC)cc(OC)n1,inactive,–
CC(C)(C)C(O)C(Oc1ccc(Cl)cc1)n1cncn1 (stereo not given),–,6.66 µM (active)
COc1cc(OC)nc(NC(=O)NS(=O)(=O)c2cc(NC=O)ccc2C(=O)N(C)C)n1,inactive,–
CCC(C)(C)C(=O)OC1=C(c2ccc(Cl)cc2Cl)C(=O)OC12CCCCC2,inactive,–
COc1nn(CSP(=S)(OC)OC)c(=O)s1,inactive,–
O=C(O)C(F)(F)C(F)(F)C(F)(F)C(F)(F)C(F)(F)C(F)(F)C(F)(F)F,inactive,–
Oc1ccc(Cl)cc1Cc1ccccc1,inactive,–
OCCOc1ccccc1,inactive,–
O=C(O)COc1ccc(Cl)cc1Cl,inactive,–
O=C1c2ccccc2C(=O)N1SC(Cl)(Cl)Cl,inactive,–
CC(C)(C)C(O)/C(=C\c1ccc(Cl)cc1Cl)n1cncn1 (stereo not given),inactive,–
O=S(=O)(O)C(F)(F)C(F)(F)C(F)(F)C(F)(F)C(F)(F)C(F)(F)C(F)(F)C(F)(F)F,inactive,–
